The values below come from PubChem BioAssay AID1835 (Johns Hopkins Ion Channel Center, 2009).

The whole screen tested about 2,400 compounds, of which about 750 (31%) were called active.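 The calls were made as follows: active = median signal gain over dofetilide-blocked control wells reaching their mean plus 3 SD, so readout 1 at least 0; inactive = the rest.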 This is one part of the list.

Voltage-gated inwardly rectifying potassium channel KCNH2 (Homo sapiens), sequence (Q12809 whole entry, looked up): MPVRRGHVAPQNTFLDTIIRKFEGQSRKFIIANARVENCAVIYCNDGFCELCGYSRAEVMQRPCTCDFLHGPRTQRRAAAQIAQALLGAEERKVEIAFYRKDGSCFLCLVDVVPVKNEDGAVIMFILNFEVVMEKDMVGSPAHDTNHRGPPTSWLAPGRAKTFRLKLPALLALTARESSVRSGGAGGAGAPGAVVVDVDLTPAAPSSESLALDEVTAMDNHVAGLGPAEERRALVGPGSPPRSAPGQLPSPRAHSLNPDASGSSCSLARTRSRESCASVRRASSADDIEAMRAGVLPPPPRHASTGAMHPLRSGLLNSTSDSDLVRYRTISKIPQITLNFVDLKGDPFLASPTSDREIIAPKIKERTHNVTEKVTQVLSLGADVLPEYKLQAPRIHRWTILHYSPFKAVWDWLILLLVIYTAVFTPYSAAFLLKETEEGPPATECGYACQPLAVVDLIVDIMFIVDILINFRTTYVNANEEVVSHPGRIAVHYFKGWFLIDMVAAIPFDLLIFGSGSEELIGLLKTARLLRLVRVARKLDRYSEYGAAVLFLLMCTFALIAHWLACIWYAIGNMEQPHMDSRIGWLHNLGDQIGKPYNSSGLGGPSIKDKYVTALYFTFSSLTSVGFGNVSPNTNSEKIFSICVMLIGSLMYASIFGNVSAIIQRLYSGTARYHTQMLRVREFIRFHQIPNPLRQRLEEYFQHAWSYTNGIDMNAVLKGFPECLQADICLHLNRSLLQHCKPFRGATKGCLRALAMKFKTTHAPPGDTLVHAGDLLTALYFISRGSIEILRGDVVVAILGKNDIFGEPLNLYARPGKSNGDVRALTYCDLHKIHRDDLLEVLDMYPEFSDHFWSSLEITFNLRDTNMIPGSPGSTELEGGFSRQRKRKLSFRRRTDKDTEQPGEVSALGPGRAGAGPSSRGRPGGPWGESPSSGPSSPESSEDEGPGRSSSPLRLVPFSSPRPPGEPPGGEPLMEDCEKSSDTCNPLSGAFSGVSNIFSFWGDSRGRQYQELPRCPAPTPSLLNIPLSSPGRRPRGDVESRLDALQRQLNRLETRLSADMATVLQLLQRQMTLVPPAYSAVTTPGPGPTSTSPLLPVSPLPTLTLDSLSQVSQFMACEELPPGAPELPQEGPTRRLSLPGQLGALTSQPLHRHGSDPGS

The assay has as its target Voltage-gated inwardly rectifying potassium channel KCNH2 (Homo sapiens) (UniProt Q12809). Kind of assay: modulators restoring hERG flux under dofetilide – cell-based, thallium flux, duplicate retest, dofetilide IC70, confirmation (AID 1835). The settings on record: hERG cell line, FluxOR thallium flux, dofetilide-blocked; at 10 µM; stronger effect = higher value. (In general: Block of hERG is tested as a sign of cardiac risk.)
For `COc1ccc(-c2cc(C(=O)Nc3ccccc3SC)no2)cc1`, the activity increase over dofetilide control, less the hit threshold was -2% (inactive).
As to `CCC(c1nnc(SCC(=O)NCCc2ccc(Cl)cc2Cl)o1)N(C)C` (stereo not drawn), the activity increase over dofetilide control, less the hit threshold is -16% (inactive).
Consider `S=c1[nH]nc(-c2cccs2)n1/N=C/c1c(Cl)cccc1Cl`, for which the activity increase over dofetilide control, less the hit threshold was 4% (active).
For the compound `CC1(C)CC(NC(=O)c2ccc(Cl)cc2Cl)CC(C)(C)N1`, the activity increase over dofetilide control, less the hit threshold was 2% (active).
Consider `Cc1cc(Cl)c(S(N)(=O)=O)cc1OCC(=O)NC1CCCCC1`, for which the activity increase over dofetilide control, less the hit threshold is -8% (inactive).
The result for `Cc1cccc(NC(=O)CCNC(=O)c2ccco2)c1C` reads -13% (inactive); that for `CCOC(=O)c1cc2c(nc1NC(=S)NCc1ccccc1)CCCC2`, -1% (inactive).
In the case of `O=C(CN1C(=O)c2ccccc2S1(=O)=O)NCCSCc1ccccc1Cl`, the activity increase over dofetilide control, less the hit threshold is -16% (inactive).
As for `CCc1nccn1S(=O)(=O)c1ccc2ccc(C)cc2c1`, the activity increase over dofetilide control, less the hit threshold was -15% (inactive).
For `COc1ccccc1Cn1c(=S)[nH]c2ccc(Br)cc2c1=O` the value was 6% (active).
As to `Cc1nc(NCc2cccnc2)c2c3c(sc2n1)CC(C)CC3` (stereo not drawn), the activity increase over dofetilide control, less the hit threshold was 55% (active).
Take `CCC1(c2ccc(Cl)cc2)NC(=S)N(c2ccc(C)c(C)c2)N1` (stereo not drawn): the activity increase over dofetilide control, less the hit threshold was 100% (active).
On to `O=C(NC(=S)Nc1cccc(Cl)c1N1CCCCC1)c1ccco1`, for which the activity increase over dofetilide control, less the hit threshold is 52% (active).
As for `O=C(Nc1cccnc1)c1ccc(COc2ccccc2Br)o1`, the activity increase over dofetilide control, less the hit threshold is -3% (inactive).
Regarding `Fc1cccc(C2NN=C(c3ccccc3)S2)c1` (stereo not drawn), the activity increase over dofetilide control, less the hit threshold is -12% (inactive).
With `O=C(OCc1ccc([N+](=O)[O-])cc1)c1cc2ccccc2oc1=O`, the activity increase over dofetilide control, less the hit threshold is -25% (inactive).
On to `O=C(NC(=S)NCc1ccc(-c2nc3ccccc3s2)cc1)c1ccco1`, for which the activity increase over dofetilide control, less the hit threshold was -2% (inactive).
As to `CC(C)CCn1c(=S)[nH]c2ncccc2c1=O`, the activity increase over dofetilide control, less the hit threshold was -1% (inactive).
`COC(=O)c1sccc1NC(=S)NCc1ccc(Cl)cc1`: the activity increase over dofetilide control, less the hit threshold is 19% (active).
The result for `COc1ccc(C(=O)Nc2ccccc2C(=O)O)cc1Cl` reads 5% (active); that for `Nc1cccc(Oc2cnccn2)c1`, -5% (inactive); that for `C=CCn1c(SCC(N)=O)nc2scc(-c3ccc(C)o3)c2c1=O`, -19% (inactive).
Turning to `O=c1c(O)c(-c2ccc3c(c2)OCO3)oc2ccccc12`, the activity increase over dofetilide control, less the hit threshold is 6% (active).
`O=C(Nc1ccccc1C(=O)O)c1cncc(Br)c1`: the activity increase over dofetilide control, less the hit threshold was 12% (active).
As for `Cc1ccc(CN2CCN(/N=C/c3ccc(O)c(O)c3)CC2)cc1`, the activity increase over dofetilide control, less the hit threshold is 7% (active).
As to `CCOC(=O)C1=C(c2ccccc2)NC(=O)NC1c1ccc(OC)c(OC)c1` (stereo not drawn), the activity increase over dofetilide control, less the hit threshold was -6% (inactive).
For `N#CCCN(Cc1ccccc1)C(=S)NC(=O)c1ccccc1` the value was -3% (inactive); for `CCOc1ccc(-c2c(=O)n(O)c3ccccc3[n+]2[O-])cc1`, 74% (active); for `CCCc1nnc(NC(=O)CN2CCOCC2)s1`, -19% (inactive).
The result for `O=C(O)c1ccccc1P(=O)(c1ccccc1)c1ccccc1` reads -20% (inactive); that for `CCOc1nc(-c2ccccc2)ccc1-c1noc(COC)n1`, -7% (inactive).
The result for `Cc1ccc2c(c1)C1CN(C)CCC1N2C(=S)NC(=O)c1ccc(Br)cc1` (stereo not drawn) reads -26% (inactive).
Consider `CC(Oc1ccc(Cl)cc1)/C(N)=N/O` (stereo not drawn), for which the activity increase over dofetilide control, less the hit threshold was -20% (inactive).
For the compound `CCCCNC(=S)N/N=C/C1=CCC2CC1C2(C)C` (stereo not drawn), the activity increase over dofetilide control, less the hit threshold is -22% (inactive).
Regarding `O=C(O)c1sccc1OCc1ccccc1`, the activity increase over dofetilide control, less the hit threshold is -8% (inactive).
As to `COc1ccc(C(=O)NCc2nnc(SCC(=O)NC3CCCCC3)n2C)cc1`, the activity increase over dofetilide control, less the hit threshold was -18% (inactive).
On to `Cc1ccc(-n2c(=O)c3cc4c(=O)n(-c5ccc(C)c(C)c5)c(=O)c4c(C(=O)c4ccc(C(=O)O)cc4)c3c2=O)cc1C`, for which the activity increase over dofetilide control, less the hit threshold was -8% (inactive).
For the compound `C/C(N)=C(/C#N)C(=O)COC(=O)C1CCC(C(C)(C)C)CC1` (stereo not drawn), the activity increase over dofetilide control, less the hit threshold was -7% (inactive).
For `O=C(O)CNC(=O)c1ccc(NC(=O)/C(=C/c2ccccc2)NC(=O)c2ccco2)cc1` the value was -13% (inactive); for `CN(C)CCNc1ncnc2c1sc1nc(N3CCCC3)c3c(c12)CC(C)(C)OC3`, -10% (inactive).
For `O=C(Nc1nc2c(F)cc(F)cc2s1)C1COc2ccccc2O1` (stereo not drawn) the value was -6% (inactive).
On to `CCCN1Cc2cccc(C(=O)NCc3cccs3)c2C1=O`, for which the activity increase over dofetilide control, less the hit threshold was -21% (inactive).
For `CCn1c(=O)c(-[n+]2ccccc2)c(O)c2ccccc21`, the activity increase over dofetilide control, less the hit threshold was -15% (inactive).
For `CSc1ccc(CNc2nc3ccccc3n3cnnc23)cc1` the value was -20% (inactive).
Consider `O=C(Nc1nc2c(Br)cc(Br)cc2c(=O)s1)C1CCC1`, for which the activity increase over dofetilide control, less the hit threshold was 1% (active).
For the compound `COc1ccc(/C=C/c2cc(=O)c3cc(Cl)ccc3o2)cc1`, the activity increase over dofetilide control, less the hit threshold is 56% (active).
The result for `Cn1cc(/C=N/n2cnc3scc(-c4ccc(Cl)cc4)c3c2=O)c2ccccc21` reads -10% (inactive); that for `O=C(NCCOC(=O)c1ccc([N+](=O)[O-])cc1)c1cccnc1`, -4% (inactive); that for `Cn1ncc2c(NNC(=O)c3ccc(O)cc3)ncnc21`, -15% (inactive).
For `O=C(NC(=S)Nc1ccccc1N1CCCC1)c1ccc([N+](=O)[O-])cc1`, the activity increase over dofetilide control, less the hit threshold is 4% (active).
Take `O=C(c1ccccc1)c1nccn1-c1ccc(Cl)nn1`: the activity increase over dofetilide control, less the hit threshold is -11% (inactive).
For `O=C(NCc1cccs1)C1CC(c2ccc(F)cc2)=NO1` (stereo not drawn) the value was -24% (inactive); for `C=CCn1c(=S)[nH]c2sc3c(c2c1=O)CCCC3`, 30% (active); for `CC1CCCC(C)N1S(=O)(=O)c1ccc(NC(=O)CCn2cnc3ccccc3c2=O)cc1` (stereo not drawn), -12% (inactive).
For `CC(=O)C1=C(O)C(=O)N(c2cccnc2)C1c1ccc(Cl)cc1` (stereo not drawn), the activity increase over dofetilide control, less the hit threshold was -30% (inactive).
Turning to `CCn1ccnc1CN1CCCC(CO)(Cc2cccc(OC)c2)C1` (stereo not drawn), the activity increase over dofetilide control, less the hit threshold was -11% (inactive).
As to `COc1ccc(NC(=O)COC(=O)c2c(C)noc2C)c(OC)c1`, the activity increase over dofetilide control, less the hit threshold is -2% (inactive).
For `COc1ccc(C(=O)CC(=O)C(=O)Nc2ccccc2C(F)(F)F)cc1` the value was 13% (active).
For `Cc1ccc(S(=O)(=O)c2nnn3c2nc(N2CCOCC2)c2ccccc23)c(C)c1` the value was -14% (inactive); for `Cc1ccc(C(=O)NNC(=S)NC(=O)c2ccccc2)cc1`, -40% (inactive); for `CC(C)Oc1cccc(C(=O)NC(=S)N2CCN(c3ccc(C(F)(F)F)cc3[N+](=O)[O-])CC2)c1`, -8% (inactive).
In the case of `C=CCNC(=S)Nc1sc2c(c1C(=O)OCC)CC(C)(CC)OC2` (stereo not drawn), the activity increase over dofetilide control, less the hit threshold was 15% (active).
Regarding `COc1ccc(-n2ncc3c2CC(C)(C)CC3NC(=O)c2cn[nH]c2)cc1` (stereo not drawn), the activity increase over dofetilide control, less the hit threshold is -9% (inactive).
For the compound `O=C(Nc1nc(-c2ccccc2)c(-c2ccccc2)o1)c1ccc(F)cc1`, the activity increase over dofetilide control, less the hit threshold was 17% (active).
On to `COc1cccc(C(=O)NNC(=O)C(=O)Nc2ccc(OC)cc2OC)c1`, for which the activity increase over dofetilide control, less the hit threshold is 19% (active).
On to `O=c1c(Cc2ccccc2)c(O)nc2n1CCCS2`, for which the activity increase over dofetilide control, less the hit threshold was -3% (inactive).
Regarding `Cc1c(Cl)c([N+](=O)[O-])nn1CC(=O)NCC(C)C`, the activity increase over dofetilide control, less the hit threshold is -20% (inactive).
Consider `COC(=O)Sc1nnc(-c2ccc(Br)cc2)o1`, for which the activity increase over dofetilide control, less the hit threshold was -2% (inactive).
